Bioassay records (PubChem BioAssay)
KB-3-1 tox – qHTS assay for MDR1-selective chemotherapeutics: Primary screen using the parental adenocarcinoma cell KB-3-1. KB-3-1 viability, CellTiter-Glo ATP luminescence, 72 h. Potency, µM (top dose mostly 46.1 µM), hits mostly cytotoxic. 400,000 compounds, 1.4% hits; further: nearly all actives have a fitted effect of over 60% in size
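KB-3-1 cells, DMEM (no phenol red) + 10% FBS; compound by pin transfer, 72 h, 37 °C. Readout: CellTiter-Glo luminescence after 10 min. Data normalized, curve-fitted.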
MCF10A rerep – A quantitative high throughput screen for small molecules that induce DNA re-replication in MCF 10a normal breast cells; MCF 10A DNA re-replication, Hoechst nuclear intensity, 48 h; 350,000 compounds, 2.9% hits; Potency, µM (series often up to 46.1 µM), actives largely listed as activators; AID 624296, 2012; further: nearly all actives have a fitted effect of over 50% in size
KB-V1 cytotox – qHTS assay for MDR1-selective chemotherapeutics: Primary screen using the drug-selected MDR subline cells KB-V1; KB-V1 MDR cells viability, CellTiter-Glo, 72 h; Potency, µM (titrated, usually from 46.1 µM), usual class: cytotoxic; 400,000 compounds, 3.4% hits; further: nearly all actives have a fitted effect of over 60% in size
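Drug-selected KB-V1 cells, grown in DMEM lacking phenol red with 10% FBS, receive compound titrations; after three days at 37 degrees C, surviving cell ATP is quantified by CellTiter-Glo luminescence and responses normalized and curve-fitted.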
PTAP TSG101 blk – qHTS Assay for Iinhibitors of HIV-1 Budding by Blocking the Interaction of PTAP/TSG101. Potency, µM (top dose mostly 115 µM), usual class: inhibitors. Tumor susceptibility gene 101 protein (Homo sapiens), Q99816. 340,000 tested, under 10 active. AID 493005, 2010. Fluorescence polarization, FITC-PTAP peptide / Tsg101 binding; active means well fitted inhibition curve with a large enough effect in the main read-out, with a control signal flat, not every such curve was filed as active; inconclusive means small, poorly fitted or top-dose-only effect, or effect the other way, or a change in a side signal; inactive means no such curve, though single readings can be large or run the other way
Target sequence (Q99816 whole entry, looked up): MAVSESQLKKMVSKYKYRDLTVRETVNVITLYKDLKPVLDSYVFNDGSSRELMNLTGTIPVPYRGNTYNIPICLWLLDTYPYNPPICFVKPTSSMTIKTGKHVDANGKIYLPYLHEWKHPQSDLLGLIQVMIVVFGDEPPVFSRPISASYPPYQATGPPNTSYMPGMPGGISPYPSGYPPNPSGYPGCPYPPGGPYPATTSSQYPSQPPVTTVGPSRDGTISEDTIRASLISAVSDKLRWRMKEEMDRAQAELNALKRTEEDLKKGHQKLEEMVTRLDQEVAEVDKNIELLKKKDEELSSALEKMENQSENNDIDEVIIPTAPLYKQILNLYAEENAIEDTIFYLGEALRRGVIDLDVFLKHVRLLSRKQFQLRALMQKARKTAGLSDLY
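Fluorescence polarization binding of Tsg101 binding domain (10 uM final) to FITC-labeled PTAP peptide (50 nM final) in HEPES pH 7.5 buffer with NaCl, Tween 20, EDTA, TCEP. Compounds added before peptide; binding 20 min at RT.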
RGS4 inh – Inhibitors of Regulator of G Protein Signaling (RGS) 4: qHTS. Regulator of G-protein signaling 4 (Homo sapiens), P49798. Transcreener GDP fluorescence polarization, RGS4-accelerated GTP hydrolysis. Potency, µM (top dose mostly 114 µM), actives largely listed as inhibitors. AID 504845, 2011. 390,000 compounds, 0.039% hits; further: nearly all actives have a fitted effect of over 75% in size
Target sequence (P49798 whole entry, looked up): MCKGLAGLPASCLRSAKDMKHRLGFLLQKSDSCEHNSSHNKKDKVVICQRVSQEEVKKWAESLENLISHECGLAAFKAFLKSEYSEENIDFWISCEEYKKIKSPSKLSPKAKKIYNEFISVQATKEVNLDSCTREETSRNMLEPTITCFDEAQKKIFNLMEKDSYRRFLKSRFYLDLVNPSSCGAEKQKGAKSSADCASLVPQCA
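MLSMR compounds (23 nl, pin-transferred) preincubated 10 min at room temperature with a 500nM (2x) first reagent, then RGS4 at 900nM (2x) plus Transcreener GDP mix added; fluorescence polarization (620/688 nm) read before and after 90 min at 30 °C.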
SW480 rereplic – A quantitative high throughput screen for small molecules that induce DNA re-replication in SW480 colon adenocarcinoma cells; SW480 DNA re-replication, Hoechst DNA content imaging, 48 h; Potency, µM (doses to about 46.1 µM), hits mostly activators; 340,000 compounds, 1.8% hits; further: nearly all actives have a fitted effect of over 55% in size
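SW480 cells exposed to compounds for 48 hr at 37 C, 5% CO2, then Hoechst-stained 40 min. Nuclear DNA content imaged by fluorescence scanning (405 nm excitation, 500-530 nm emission); re-replication scored as increased high-intensity nuclei.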
Large screens that a line does not name were inactive. In the library only some 6.6% were active in any assay of this set; here they are far more common. Unless noted, the call rests on the fitted dose curve; in most records, active means well fitted curve in the direction sought with a large enough effect; inconclusive means small, poorly fitted or top-dose-only effect, or another doubt; inactive means no such curve, though single readings can be large; an effect the other way counts as inactive or inconclusive.

COc1ccc(CNC(=O)CCc2nc(-c3ccc(C)cc3)no2)c(OC)c1	KB-V1 cytotox inconclusive (no result: MCF10A rerep, PTAP TSG101 blk, SW480 rereplic)
CCn1cnc2cc(NCc3ccc(Cl)cc3)ccc21	none
CC(C)Oc1ccc(CNC(=O)c2ccc(CS(=O)Cc3ccccc3Cl)o2)cc1 (stereo unspecified)	none (no result: KB-3-1 tox, MCF10A rerep, KB-V1 cytotox, PTAP TSG101 blk, SW480 rereplic)
CCCC1C(=O)Nc2ccccc2N1C(=O)c1ccc(C(C)(C)C)cc1 (stereo unspecified)	MCF10A rerep 26µM, SW480 rereplic inconclusive
c1ccc(-c2nnc(OCc3cccnc3)c3ccccc23)cc1	none
CCc1ccc(NC(=O)C2CCCN(c3nn4cc(-c5ccc(OC)cc5)nc4s3)C2)cc1 (stereo unspecified)	KB-V1 cytotox inconclusive (no result: MCF10A rerep, PTAP TSG101 blk, SW480 rereplic)
CCCOc1ccc(CNC(=O)C(CC)n2nc(C)c3sc4ccccc4c3c2=O)cc1 (stereo unspecified)	none (no result: MCF10A rerep, PTAP TSG101 blk, SW480 rereplic)
Cc1c(-c2nc(N)nc(Nc3ccccc3F)n2)oc2ccccc12	KB-V1 cytotox 16µM, SW480 rereplic inconclusive
O=C(NC1=NCCS1)c1ccc(Cl)c(S(=O)(=O)N2CCc3ccccc32)c1	KB-3-1 tox inconclusive, MCF10A rerep inconclusive, KB-V1 cytotox 13µM
O=C(N/N=C\C=C\c1ccc([N+](=O)[O-])o1)c1cccs1	MCF10A rerep 8.2µM, PTAP TSG101 blk inconclusive, SW480 rereplic 12µM
O=C1c2cccc3cccc(c23)C(=O)N1CC1CCN(CC(O)COc2ccc3ccccc3c2)CC1 (stereo unspecified)	KB-3-1 tox inconclusive, MCF10A rerep inconclusive, SW480 rereplic inconclusive
CCn1cc2nc(SCC(=O)Nc3ccc(C)cc3)n(Cc3ccc(C)cc3)c(=O)c2n1	RGS4 inh inconclusive (no result: MCF10A rerep, PTAP TSG101 blk, SW480 rereplic)
Nc1ccccc1SCc1ccccc1	none
COc1ccc(CN(C)C(=O)c2cccc(NS(=O)(=O)c3ccccc3)c2)cc1F	KB-V1 cytotox 8.2µM
CCn1c(C(=O)NC2CCC(C)CC2)cc2sccc21 (stereo unspecified)	none
O=c1c2ccccc2ncn1Cc1ccc(Cl)c(Cl)c1	MCF10A rerep 1.16µM
COc1ccc(C(=O)C2CCN(C(=S)NCCc3ccc(OC)c(OC)c3)CC2)cc1	none
C=CCN1CC(C(=O)N(CCCN(C)C)C(=O)NCC)CC2c3cccc4[nH]cc(c34)CC21 (stereo unspecified)	none (no result: KB-3-1 tox, KB-V1 cytotox, PTAP TSG101 blk, RGS4 inh)
O=C(NCc1ccc(F)cc1)C1CCCN(c2ncnc3onc(-c4ccc(F)cc4)c23)C1 (stereo unspecified)	none (no result: MCF10A rerep, PTAP TSG101 blk, SW480 rereplic)
COCCN1CC(=O)N(c2cccc(C)c2C)C(c2ccc(Cl)cc2)C1=O (stereo unspecified)	none
O=C(c1sc2ccccc2c1Cl)N(Cc1ccccc1)C1CCS(=O)(=O)C1 (stereo unspecified)	KB-V1 cytotox 21µM
Cc1cccc(N(C)C(=O)C2CCC(CNS(=O)(=O)c3cccc4nsnc34)CC2)c1 (stereo unspecified)	KB-3-1 tox inconclusive (no result: MCF10A rerep, PTAP TSG101 blk, SW480 rereplic)
COc1ccc(N(CC(=O)N2CCN(c3ccc(F)cc3)CC2)S(=O)(=O)c2c(C)noc2C)cc1	none
CC(C)CCNC(=O)CSCc1cnn(-c2ccccc2)c1-n1cccc1	none (no result: KB-3-1 tox, MCF10A rerep, KB-V1 cytotox, PTAP TSG101 blk, SW480 rereplic)
CCOCCC(=O)Nc1ccc2c(c1)c(=O)n(C)n2CC=C(C)C	KB-3-1 tox 3.7µM (no result: MCF10A rerep, PTAP TSG101 blk, RGS4 inh, SW480 rereplic)
COc1ccc(CNCc2c(C(=O)O)c(C)n(Cc3ccccc3C)c2C)c(OC)c1	none (no result: KB-3-1 tox, MCF10A rerep, KB-V1 cytotox, PTAP TSG101 blk, SW480 rereplic)
O=C(O)c1cc([N+](=O)[O-])ccc1NCc1ccccc1	none
Cc1ccc(OCc2nc(-c3ccc(C(=O)NCCc4ccc(S(N)(=O)=O)cc4)cc3)oc2C)cc1	none (no result: MCF10A rerep, PTAP TSG101 blk, SW480 rereplic)
CCC(NC(=O)CCCc1ccccc1)c1ccccc1 (stereo unspecified)	MCF10A rerep inconclusive, KB-V1 cytotox 18.4µM
COc1ccc(-c2cn3nc(SCC(=O)Nc4cc(C)cc(C)c4)ccc3n2)cc1	none (no result: MCF10A rerep, PTAP TSG101 blk, SW480 rereplic)
CCCCCCCCCCCCCCCC(=O)NCCc1c[nH]c2ccccc12	MCF10A rerep inconclusive
